VDR inhibitor – Inhibitors of the vitamin D receptor (VDR): qHTS | Potency, µM, for the others: max response, negative = inhibition, most hits filed as inhibitors | VDR-SRC2-3 peptide fluorescence polarization, 2 h | actives 0.93% (n = 400,000) | AID 504847, 2011
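Reagent solutions, kept cold and dark, are dispensed first; compounds are then pinned in at 23 nl, plates briefly spun, and incubated 2 h at ambient temperature. Inhibition of VDR–SRC2-3 peptide binding is read by fluorescence polarization.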
rTrxR1 inhibitor – qHTS Assay for Inhibitors of Mammalian Selenoprotein Thioredoxin Reductase 1 (TrxR1): qHTS; recombinant rTrxR1, NADPH fluorescence consumption, selenite substrate; Potency, µM (top dose mostly 114 µM), for the others: top-dose activity change, negative = inhibition, actives largely listed as inhibitors; actives 1% (n = 390,000); AID 588453, 2011; note: nearly all actives have a fitted effect of over 65% in size
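Rat TrxR1 (90 nM in the dispensed reagent) was pre-reduced with 400 uM NADPH for 5 min at room temperature, then incubated with compound for 15 min. After 400 uM selenite was added, NADPH fluorescence (Ex 340/Em 450 nm) was followed for 8 min.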
Sfp PPTase inh – qHTS Assay for Inhibitors of Bacillus subtilis Sfp phosphopantetheinyl transferase (PPTase) | 4'-phosphopantetheinyl transferase ffp (Bacillus subtilis), Q9F4F7 | Biochemical Sfp PPTase activity, qHTS | Potency, µM, without a hit: largest response in the series, negative = inhibition, most hits filed as inhibitors | actives 3.5% (n = 310,000) | AID 1490, 2009;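 note: the enzyme is Sfp with the accession as filed and its product quenches rhodamine fluorescence; 0% = enzyme reaction without inhibitor and -100% = no enzyme wells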
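After 15 min at room temperature with compound, 15 nM Sfp received 5 uM rhodamine-CoA plus 12.5 uM BHQ-2-ybbR (50 mM Hepes pH 7.6, 10 mM MgCl2). Rate came from the fluorescence difference over 30 min, ex 525/em 598 nm.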
PLK1 PBD inh – qHTS for Inhibitors of PLK1-PDB (polo-like kinase 1 - polo-box domain): Primary Screen; Plk1 PBD binding of FITC phosphopeptide, fluorescence polarization; AID 720504, 2013; Potency, µM, without a hit: max response, negative = inhibition, hits mostly inhibitors; actives 2.8% (n = 360,000); Serine/threonine-protein kinase PLK1 (Homo sapiens), P53350; note: series mostly up to about 57 µM; nearly all actives have a fitted effect of over 65% in size
Target sequence (P53350 whole entry, looked up, the tested form may be a part): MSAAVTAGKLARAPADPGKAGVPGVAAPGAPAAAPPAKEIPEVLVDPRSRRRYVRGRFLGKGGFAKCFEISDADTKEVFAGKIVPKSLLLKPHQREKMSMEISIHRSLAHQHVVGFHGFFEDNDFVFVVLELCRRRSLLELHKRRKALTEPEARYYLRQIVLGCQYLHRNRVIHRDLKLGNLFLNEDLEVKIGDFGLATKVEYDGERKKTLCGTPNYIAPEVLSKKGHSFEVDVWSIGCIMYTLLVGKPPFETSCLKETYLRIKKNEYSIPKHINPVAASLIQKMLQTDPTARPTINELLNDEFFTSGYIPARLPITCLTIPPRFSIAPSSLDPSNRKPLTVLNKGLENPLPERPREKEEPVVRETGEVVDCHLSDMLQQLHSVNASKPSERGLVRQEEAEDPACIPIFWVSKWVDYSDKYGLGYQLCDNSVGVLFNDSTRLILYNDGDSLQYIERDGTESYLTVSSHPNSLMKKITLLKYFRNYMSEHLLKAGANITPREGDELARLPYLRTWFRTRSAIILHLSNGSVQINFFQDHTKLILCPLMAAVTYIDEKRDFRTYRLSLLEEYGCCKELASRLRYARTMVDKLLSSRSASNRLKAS
TrxR1 substrate – qHTS Assay for Substrates of Mammalian Selenoprotein Thioredoxin Reductase 1 (TrxR1): qHTS; Thioredoxin reductase 1, cytoplasmic (Rattus norvegicus), O89049; purified TrxR1 substrate turnover, NADPH consumption readout; Potency, µM (titrated, usually from 114 µM), for inactives: at the highest dose activity change, negative = substrate turnover; actives 0.01% (n = 390,000); AID 588456, 2011; note: nearly all actives have a fitted effect of over 50% in size
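Rat TrxR1, dispensed at 90 nM, was prereduced with 400 uM NADPH (final) for 5 min at ~22 deg C, then incubated with compound 15 min before 400 uM selenite. A first-read NADPH fluorescence drop versus no-compound background flagged substrates.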
IDH1 R132H inh – qHTS for Inhibitors of mutant isocitrate dehydrogenase 1 (IDH1): qHTS | Potency, µM (titrated, usually from 76.6 µM), inactives show at the highest dose activity change, negative = inhibition, actives largely listed as inhibitors | AID 602179, 2012 | IDH1-R132H enzyme, NADPH consumption, diaphorase/resazurin fluorescence | actives 0.093% (n = 390,000); note: nearly all actives have a fitted effect of over 65% in size
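IDH1-R132H (0.5 ug/mL) preincubated 30 min with compound, then NADPH (0.016 mM) and alpha-KG (2 mM) added; 80 min at RT, pH 7.5. Remaining NADPH coupled via diaphorase/resazurin to fluorescence (540/590 nm); concentration-response curves normalized to no-enzyme control.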
An asterisk follows results filed as active; [ ] = another dose, or the depositor's remark. Rows were chosen to be rich in hits. Some 5.2% of all compounds tested hit in one or more screens of this group. Calls come from the whole dose curve; as a rule, active = well fitted curve in the direction sought with a large enough effect; inconclusive = small, poorly fitted or top-dose-only effect, or another doubt; inactive = no such curve, though single readings can be large; an effect the other way counts as inactive or inconclusive. Unless noted, % is set by controls: 0 for no effect and ±100 for the full control effect; potency is the fitted concentration of half-maximal effect.

Screening c1ccc(OCc2nc(-c3ccncc3)no2)cc1 returned VDR inhibitor 7.8%, rTrxR1 inhibitor 8.4%, Sfp PPTase inh -16.5%, PLK1 PBD inh -3.7%, TrxR1 substrate 7.5%[57.1 µM] and IDH1 R132H inh 1.3%.
COC(=O)CSc1ccccc1C(=O)OC was read as VDR inhibitor -4.9%, rTrxR1 inhibitor 7.7%, Sfp PPTase inh 8.9%, PLK1 PBD inh -2.4%, TrxR1 substrate 4.4% and IDH1 R132H inh 2.6%.
COc1ccccc1-n1cnnc1SCC(=O)Nc1cc(C(C)(C)C)nn1-c1ccccc1 was read as VDR inhibitor -2.6%, rTrxR1 inhibitor -6.7%, Sfp PPTase inh 9.8%, PLK1 PBD inh 3.36µM*, TrxR1 substrate -0.7% and IDH1 R132H inh 2.9%.
`O=C(c1cnccn1)N1CCC2(CC1)CN(c1ccncc1)C2` gave VDR inhibitor -12.8% and Sfp PPTase inh -13.6%.
For O=C(COC(=O)c1ccc2ccccc2c1)NCc1ccccc1 the results were PLK1 PBD inh 2.6% and IDH1 R132H inh 10.6%.
`CC(=O)c1c(C)[nH]c(C(=O)CSc2nnc(-c3cccs3)n2Cc2ccccc2)c1C` gave VDR inhibitor inconclusive, rTrxR1 inhibitor 17.5%, Sfp PPTase inh 1.6%, PLK1 PBD inh 16.8µM*, TrxR1 substrate -0.2% and IDH1 R132H inh -1.5%.
Screening Cc1ccc(-c2nn(-c3ccccc3)cc2CN(Cc2ccccc2)C(=O)c2ccco2)o1 returned VDR inhibitor inconclusive, rTrxR1 inhibitor inconclusive, Sfp PPTase inh 17.8µM*, PLK1 PBD inh -29.8%, TrxR1 substrate -12.3% and IDH1 R132H inh 0.8%.
Screening Cc1ccc(NS(=O)(=O)c2ccc(NC(=O)N3CCCC3)cc2)cc1C returned VDR inhibitor 12.6%, rTrxR1 inhibitor 15.6%[57.1 µM], TrxR1 substrate -2.3%[57.1 µM] and IDH1 R132H inh 0.0%.
For Cc1ccn(CCC(=O)NC2CCCc3c2cnn3-c2cccc(C)c2C)n1 (stereo not drawn) the results were VDR inhibitor -17.7%, rTrxR1 inhibitor 14.5%[57.1 µM], Sfp PPTase inh 5.9%, PLK1 PBD inh 29.9µM*, TrxR1 substrate 6.0%[57.1 µM] and IDH1 R132H inh -7.8%.
For Cc1ccc(/C=N/NC(=O)CNC(=O)c2cccs2)o1 the results were VDR inhibitor -2.5%, rTrxR1 inhibitor -10.8%, Sfp PPTase inh 1.4%, PLK1 PBD inh -2.0%, TrxR1 substrate -8.0% and IDH1 R132H inh -4.2%.
For O=C(Oc1ccc(/C=N/Nc2ccccc2)cc1)c1ccccc1 the results were VDR inhibitor 18.4%, rTrxR1 inhibitor 26.5%[57.1 µM], Sfp PPTase inh -13.7%, PLK1 PBD inh -7.6%, TrxR1 substrate -10.3% and IDH1 R132H inh 2.4%.
`COc1cc(C)c2c(c1C=O)Oc1c(c(C)c(O)c3c1C(O)OC3=O)OC2=O` (stereo not drawn) gave VDR inhibitor 44.7µM*, rTrxR1 inhibitor -5.1%, Sfp PPTase inh inconclusive, PLK1 PBD inh -24.0%, TrxR1 substrate 2.3% and IDH1 R132H inh inconclusive.
`Cc1ccc(-c2c(C(=O)N/N=C/c3ccc(C)o3)nnn2-c2nonc2N)cc1` gave VDR inhibitor -17.2%, rTrxR1 inhibitor 22.3%, Sfp PPTase inh 50.1µM*, PLK1 PBD inh -14.9%, TrxR1 substrate -4.4% and IDH1 R132H inh 22.7%.
For CCc1ccc(C2C(C#N)=C(N)C(C#N)(C#N)C3=CCC(C(C)(C)C)CC32)cc1 (stereo not drawn) the results were VDR inhibitor inconclusive, rTrxR1 inhibitor inconclusive, Sfp PPTase inh -0.7%, PLK1 PBD inh -28.8%, TrxR1 substrate 1.0% and IDH1 R132H inh 36.9µM*.
For CC(=O)N[C@H]1CSSC[C@@H](C(=O)N2CCC[C@H]2C(=O)N2CCC[C@H]2C(=O)N[C@@H](CCCCN)C(=O)N[C@@H](CC(=O)O)C(N)=O)NC(=O)CNC(=O)[C@H](Cc2c[nH]c3ccccc23)NC(=O)[C@H](CCCNC(=N)N)NC(=O)[C@@H](Cc2ccc3ccccc3c2)NC(=O)[C@H](Cc2cnc[nH]2)NC(=O)[C@H](CCC(=O)O)NC1=O the results were VDR inhibitor -2.3% and Sfp PPTase inh 6.7%.
CC1=C(C(=O)NC2CCCC(C)C2C)C2(CCCCC2)OC1=O (stereo not drawn) was read as VDR inhibitor -8.1%, rTrxR1 inhibitor 1.5%, Sfp PPTase inh 4.0%, PLK1 PBD inh 23.8µM*, TrxR1 substrate -4.5% and IDH1 R132H inh 0.2%.
`Cc1cccc2c(=O)cc(C(F)(F)F)[nH]c12` gave VDR inhibitor -0.4%, rTrxR1 inhibitor 22.6%, Sfp PPTase inh 8.1%, PLK1 PBD inh -3.5%, TrxR1 substrate 5.3% and IDH1 R132H inh -6.9%.
O=C(CSc1nnc(-c2ccc(C(F)(F)F)cn2)o1)Nc1ccccc1Cl was read as VDR inhibitor -12.4%, rTrxR1 inhibitor -6.3%[57.1 µM], Sfp PPTase inh 70.8µM*, PLK1 PBD inh -11.4%, TrxR1 substrate 2.4%[57.1 µM] and IDH1 R132H inh -2.4%.
Screening O=c1cc(-c2ccccc2)ss1 returned VDR inhibitor inconclusive, rTrxR1 inhibitor -15.4%, PLK1 PBD inh 11.9µM*, TrxR1 substrate -1.0% and IDH1 R132H inh 19.9%.
Screening O=C(O)CCCNc1cc(N2CCN(C(=O)c3ccco3)CC2)c2noc3c2c1C(=O)c1ccccc1-3 returned VDR inhibitor 9.1%, rTrxR1 inhibitor -22.4%, Sfp PPTase inh -3.3%, PLK1 PBD inh 11.8%, TrxR1 substrate -0.1% and IDH1 R132H inh -2.9%.
For CCc1ccc(C(=O)C[N+]2(C)CCOCC2)cc1 the results were rTrxR1 inhibitor 43.3% and TrxR1 substrate 18.5%.
For CC[C@H]1C=C[C@@H](C(C(=O)OC)C(=O)OC)CN1C(C)=O the results were VDR inhibitor 79.4µM*, rTrxR1 inhibitor 7.6%, PLK1 PBD inh 26.7µM*, TrxR1 substrate 0.2% and IDH1 R132H inh 4.9%.
NC(=O)SCC(=O)Nc1ccc(Cl)cc1 was read as VDR inhibitor 28.2µM*, rTrxR1 inhibitor 9.5%, Sfp PPTase inh -24.4%, PLK1 PBD inh -17.0%, TrxR1 substrate -11.2% and IDH1 R132H inh 9.0%.
`Cc1c(NC(=O)COC(=O)c2cc(-c3ccc(-c4ccccc4)cc3)nc3ccccc23)c(=O)n(-c2ccccc2)n1C` gave VDR inhibitor -15.0%, rTrxR1 inhibitor -22.4%, Sfp PPTase inh 50.1µM*, PLK1 PBD inh 1.9%, TrxR1 substrate 29.5% and IDH1 R132H inh 0.0%.
For CCOC(=O)CNC(=O)C1c2cc(OC)c(OC)cc2C(=O)N(C)C1c1ccccc1F (stereo not drawn) the results were VDR inhibitor -10.8%, rTrxR1 inhibitor -13.0%, Sfp PPTase inh 16.2%, PLK1 PBD inh -6.9%, TrxR1 substrate -4.1% and IDH1 R132H inh 0.8%.
`O[C@@H]1CO[C@H]2[C@@H]1OC[C@@H]2O` gave VDR inhibitor 9.6% and Sfp PPTase inh 21.1%.
`Cc1ccc(N2CC(NC(=O)C(=O)c3c[nH]c4ccccc34)CC2=O)cc1` (stereo not drawn) gave VDR inhibitor -13.8%, rTrxR1 inhibitor 11.1%[57.1 µM], TrxR1 substrate -3.3%[57.1 µM] and IDH1 R132H inh -11.6%.

Compound activity: PubChem BioAssay, National Center for Advancing Translational Sciences (NCATS)
